This is part of a sample that, as a whole, favours compounds with a hit. Of some 83,000 tested, about 20% had one in any assay.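 Testing used 96-well plates and a 48-hour single-concentration exposure. Example: -40 means 40% of the starting cells died.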 A number with no mark means an inactive call. Calls of active or inactive are those of the source. Rule for the calls: active = growth percent below 10; inactive = the rest.
The molecules below were run on HL-60(TB) leukemia (assay: NCI-60 one-dose screen, 48 h (100 = growth as untreated, 0 = no growth, -100 = all killed)). Details: 10 µM unless noted.

SMILES | growth
NC(=N\N=C/c1ccc(O)cc1)/C(N)=N\N=C/c1ccc(O)cc1 | 25.9%
O=C(NNC(=S)Nc1ccccc1)c1cc2ccc1CCc1ccc(cc1)CC2 | 77.1%
C=C1C(=O)O[C@H]2[C@H]1CC/C(Cn1cc(Cn3ccc4ccccc43)nn1)=C\CC[C@@]1(C)O[C@@H]21 | -48.5% (active)
CS(=O)(=O)c1ccc(-c2nc3ccccc3n2CC(=O)N/N=C/c2ccccc2)cc1 | 141%
O=C(Nc1nc(-c2ccccc2)cs1)c1cc(O)c(O)c(O)c1 | 12.6%
CS(=O)(=O)Nc1cncc(-c2ccc3ncnc(Nc4cncc(Cl)c4)c3c2)c1 | 71.5%
COc1ccc(/C=C2\Cc3c(Br)cccc3C2=O)c(OC)c1 | 89.2%
C[C@H]1[C@H](C)CC[C@]2(C(=O)N3CCN(C)CC3)CC[C@]3(C)C(=CC[C@@H]4[C@@]5(C)C/C(=C/c6ccco6)C(=O)C(C)(C)[C@@H]5CC[C@]43C)[C@H]12 | -39.1% [100 µM] (active)
CN(C)S(=O)(=O)c1cccc(C(=O)Nc2nc(-c3ccc(F)c(F)c3)cs2)c1 | 61.1%
Nc1nc2c(s1)CCc1c-2c(Br)n(Cc2ccccc2)c1Br | 51.6%
NC1=NC(c2ccc(Cl)cc2)C2=C(N1)/C(=C/c1ccc(Cl)cc1)CCC2 (stereo not drawn) | 64.8%
Cc1ccc2c(c1)C(=O)C(c1c(-c3[nH]c(=O)c4ccc(C)cc4c3O)c(O)c3ccccc3c1O)=NC2=O | 8.93% (active)
CC(=O)c1ccc(Br)c([N+](=O)[O-])c1 | 122%

— PubChem BioAssay (NCI)
